Bioassay records deposited in PubChem by ICCB-Longwood Screening Facility, Harvard Medical School.
Polio RdRp inh: poliovirus RdRp elongation inhibitors, primary screen, biochemical, fluorescence polarization, total intensity | poliovirus polymerase elongation; active compounds read low | % elongation, % (compound at 16.7 µg/mL) | 150,000 compounds, 0.66% hits | AID 588519, 2011; in the data active = % elongation below about 90%
AID504770: growth inhibition of E. coli YBA685, primary screen, V. cholerae RctB inhibitors; E. coli YBA685 rctB-dependent plasmid, OD600 growth, 3 h; active compounds read low; z-score (test concentration not listed); 130,000 compounds, 0.27% hits; in the data active = z-score below about -2, passing the limit was not always enough
MbtI inh: MbtI salicylate synthase inhibitors, primary screen, biochemical, fluorescence intensity | inhibition, % (no concentration beside the values) | purified MbtI enzyme, fluorescence intensity read-out | 100,000 compounds, 0.89% hits | P9WFX0; in the data active = inhibition mostly above about 56%, no sharp cut-off; inactive = mostly below about 77%
Target sequence (P9WFX0 whole entry, looked up): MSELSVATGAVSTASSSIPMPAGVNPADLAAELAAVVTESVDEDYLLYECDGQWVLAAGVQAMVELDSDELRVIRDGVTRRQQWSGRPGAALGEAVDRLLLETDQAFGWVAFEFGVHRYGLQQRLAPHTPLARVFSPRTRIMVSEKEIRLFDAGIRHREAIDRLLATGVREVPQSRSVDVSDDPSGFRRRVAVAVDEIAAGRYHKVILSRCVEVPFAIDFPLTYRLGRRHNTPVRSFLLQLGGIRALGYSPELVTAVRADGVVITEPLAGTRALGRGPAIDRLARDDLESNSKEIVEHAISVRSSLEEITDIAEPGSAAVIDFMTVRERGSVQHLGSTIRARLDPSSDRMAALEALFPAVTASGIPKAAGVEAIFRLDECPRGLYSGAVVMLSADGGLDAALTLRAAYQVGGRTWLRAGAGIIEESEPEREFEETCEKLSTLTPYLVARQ
MenB inh: M. tuberculosis MenB inhibitors, primary screen, biochemical, absorbance | MenB enzyme assay, absorbance read-out | 100,000 compounds, 0.43% hits | inhibition, % (no concentration beside the values) | 1,4-dihydroxy-2-naphthoyl-CoA synthase (Mycobacterium tuberculosis (strain ATCC 25618 / …; in the data active = inhibition above about 21%, passing the limit was not always enough
An asterisk follows results filed as active; i = inactive; / = not tested or not shown; ! = a repeat was not active. The list is not random: actives were taken first. Their share in the collection is about 1.4%.

SMILES | Polio RdRp inh | AID504770 | MbtI inh | MenB inh
Cc1ccc(-c2noc(CNC(=O)CSc3ccccc3)n2)cc1 | 107 | 2 | -7 | -28
CC(CN1CCCN(C)CC1)c1ccccc1 (stereo not drawn) | 102 | -0.8 | -5 | -22
CCOC(=O)c1sc(NC(=O)c2ccccc2)c(SC#N)c1C | / | -0.2 | / | /
OCCNc1ccc(Cl)cc1 | 104 | 0 | -5 | 1
COC(=O)c1c(-c2ccccc2)csc1NC(=O)CCN1CCC(C)CC1 | / | -0.25 | / | /
CCN(CC)C(=O)CSc1n[nH]c(=S)s1 | 104 | 0.8 | 91* | -10
CC(C)(C)C1(OCSC#N)C(=O)N=CN=CN1Cc1ccccc1 (stereo not drawn) | 103 | 0 | -5 | -39
Cc1[nH]n(-c2ccccc2)c(=O)c1Sc1ccc(Cl)cc1 | 102 | -0.8 | -207 | -6
O=C1c2ccccc2C(=O)N1Cn1ncc(Cl)c(Cl)c1=O | 106 | -0.65 | 1 | -16
C=CCSc1nnc(NC(=O)NC2CCCCC2)s1 | 105 | -2.8* | -10 | -17
CC(C(=O)Nc1ccc(S(=O)(=O)N2CCCCC2)cc1)N1CCCCCC1 (stereo not drawn) | 100 | -0.25 | -10 | -5
c1ccc(OCc2nn3c(-c4ccccc4)nnc3s2)cc1 | 96 | 0.55 | 86* | -45
CC(CC(=O)NCC1(N(C)C)CCCCC1)c1ccccc1 (stereo not drawn) | 100 | 0.05 | 5 | -10
CC(O)CNCc1ccc(-c2ccccc2)o1 (stereo not drawn) | 100 | -0.1 | 2 | 8
O=C(c1cccc(S(=O)(=O)N2CCOCC2)c1)N1CCSC1=NCc1ccccc1 | 92 | -0.2 | 4 | -3
CS(=O)(=O)c1ccc(F)cc1 | 103 | 0.45 | 2 | 7
Cc1[nH]c(=S)[nH]c1Cc1ccccc1 | / | -0.8 | 96* | -14
COc1ccc2c(C)nc(NC3=NCC(=O)N3)nc2c1 | 97 | -1 | i | -19
CC(=O)NC(NC(C)=O)c1ccc2c(c1)OCO2 | 102 | -0.05 | -5 | 31*
COc1ccc(S(=O)(=O)N=S(C)(=O)c2ccc(C)cc2)cc1 (stereo not drawn) | / | -1.4 | / | /
c1ccc(CSc2nnc(-c3ccccc3)n2Cc2ccco2)cc1 | 103 | 0.85 | 12 | -21
O=C(NCc1ccco1)/C(=C/C=C\c1ccccc1)NC(=O)c1ccccc1 | 105 | 0.35 | / | -9
O=C(NCCCN1CCCC1=O)c1ccc2c(c1)OCCO2 | 102 | -0.8 | -22 | -21
CCC(=O)NC(c1c(C)[nH]n(-c2ccccc2)c1=O)(C(F)(F)F)C(F)(F)F | 107 | -3.2* | / | 0
CCCCN(Cc1ccco1)C(=O)Cn1nc(Cc2ccncc2)c2ccccc2c1=O | / | 0.25 | / | /
SMILES | Polio RdRp inh | AID504770 | MbtI inh | MenB inh
Cc1cc(C)n(CCc2nc(-c3ccc(C)c(C)c3)cs2)n1 | 82* | 0.55 | 73* | -47
O=C1C(O)=C(O)C(=O)C(O)=C1O | 97*! | 0.3 | -36 | -5
Clc1ss/c(=N\c2ccccn2)c1Cl | 87* | 0.3 | / | -19
O=C(NC(=S)NCc1ccccc1)C1CCCC1 | 99 | 0 | 76* | -24
O=C(NC1CCN(Cc2ccccc2)CC1)c1ccc(Cn2c(=O)c3ccccc3n(Cc3ccccc3)c2=O)cc1 | 73* | / | / | /
COC(CNc1ncnc2sc(-c3ccccc3)cc12)OC | 102 | -0.35 | 80* | -29
COc1ccc(S(=O)(=O)c2cn(Cc3ccccc3)c3ccc(OC)cc3c2=O)cc1 | 102 | / | / | /
N=C(N)SCc1csc(N)n1 | 87* | -0.45 | / | 7
O=C1C=CC(=O)N1c1ccccc1Br | 104 | -3.3* | 99* | /
CC(=NCc1ccc(C)cc1)c1c(O)cc(C)oc1=O | 108 | -0.85 | 8 | -11
CCOC(=O)c1nnc(Cc2ccc(F)cc2Cl)o1 | 104 | 2.7 | -7 | -32
O=C1C2C3C=CC(O3)C2C(=O)N1c1ccccc1C(F)(F)F (stereo not drawn) | / | -0.75 | / | /
COc1ccc(Cc2nn3c(Cn4cnc5ccccc54)nnc3s2)cc1 | 100 | -0.4 | 99* | -40
CCOC(=O)c1cc2c(ccn2-c2ccc(F)cc2)n1CC(=O)c1ccc2c(c1)OCCO2 | 102 | 2.2 | -8 | -52
CCCOc1ccc(C(=O)NCC2CCCO2)cc1 (stereo not drawn) | 104 | -1 | -28 | -10
CSc1[nH]c(=O)[nH]c(=O)c1C#N | 101 | 0.2 | 0 | -11
CCOc1cccc2cc(C(C)NCc3ccc(C)o3)oc12 (stereo not drawn) | 98 | -0.35 | -7 | -4
Nc1c(C(=O)NC2CCCCC2)sc(=S)n1-c1ccccc1 | 97 | 0.35 | 56* | 9
CNC(=O)C1c2ccccc2Oc2ccccc21 | 103 | 0.85 | -3 | -11
CS(=O)(=O)CS(=O)(=O)NNc1ncc(C(F)(F)F)cc1Cl | 104 | -0.95 | 57* | -25
N#Cc1oc2ccccc2c1NC(=O)CSc1nnc(-c2ccccc2)n1Cc1ccco1 | / | -0.7 | 84 | 39*
CCCOc1ccccc1NC(=O)/C=C/C(N)=O | 100 | -0.25 | 100* | /
O=C1C=CC(=O)N1c1ccccc1Sc1ccccc1 | 101 | -0.6 | 99* | /
O=C1NC(=S)NC(=O)C1=C/C=C/c1ccco1 | 72* | 0.8 | 62 | -44
Cc1ccc2c(c1)N(CC(=O)N(Cc1cccnc1)C1CCCC1)C(=O)C(C)O2 (stereo not drawn) | 105 | 1.6 | -4 | -47
SMILES | Polio RdRp inh | AID504770 | MbtI inh | MenB inh
Cc1c(Cl)cccc1N1C(=O)C=CC1=O | 102 | -2.6* | 99* | /
CCn1cc(C(=O)O)c(=O)c2cc(F)c(N3CCN(C(=S)NC)CC3)cc21 | 109 | -7.2* | / | -14
CC1CCCC(N2CC(C(=O)O)CC2=O)C1C (stereo not drawn) | 96 | 0.55 | 3 | 12
CNC(=O)c1sc(NCc2ccco2)nc1C | 77* | 0.15 | 98* | -25
Cc1ccc(S(=O)(=O)c2[nH]c(=S)sc2N2CCOCC2)cc1 | / | -0.2 | 93* | -37
S=c1nc(CNc2ccccc2)[nH][nH]1 | 102 | -0.8 | 95* | -42
CCN(c1ccccc1)S(=O)(=O)c1ccc(Cl)cc1 | 102 | 0.25 | -11 | -53
Cc1ccc(S(=O)(=O)N(C)c2c(C)ccc(S(=O)(=O)n3nc(C)cc3C)c2C)cc1 | 101 | 0.2 | -4 | 39*
COc1ccc2c(c1)nc(SCC(=O)C(C)(C)C)n2C | 98 | 0.35 | 53* | 0
COCc1c(CSSCc2cnc(C)c(O)c2COC)cnc(C)c1O | 86* | -0.45 | 22 | 38*
CCN(C(=O)Cn1cnc2c(cnn2C)c1=O)c1ccccc1 | 101 | 0.2 | -1 | 11
Cn1nc(C(=O)NC2CCN(Cc3ccccc3)CC2)c2c1-c1ccccc1S(=O)(=O)C2 | 101 | 0.05 | 11 | -1
CCOC(=O)c1ccc(NC(=O)CSc2ncc(S(=O)(=O)c3ccccc3)c(=O)[nH]2)cc1 | / | 2 | / | /
CCN1C(=O)C2CC(C)=C(C)CC2C1=O (stereo not drawn) | 97 | -0.8 | -3 | -9
Cc1cc(Cl)ccc1OCC(=O)Nc1sc2c(c1C#N)CCC2 | 80* | 0.25 | / | -1
